This test has as its target furin, P09958. Nature of the test: furin cleavage Z-score vs untreated control; higher = more cleavage, active = 3.5 or more, inactive = 1 or less, 8 variable residues between constant flanks. In a few lines:
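Read counts from sequencing released DNA gave abundance for each bead-bound 8-mer peptide–cDNA fusion cut by purified furin over 7.5, 15 or 30 min. The cleavage Z-score compares log counts with furin-free reactions after lowess adjustment and median absolute deviation scaling.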

The values that follow come from the supplement of paper PMC3545927.

The other results are listed elsewhere or left out. The hit rate among all sequences tested is not known here.
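Further: purified furin at 1:10 enzyme:substrate in 50 mM HEPES pH 7.5.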

Sequence of furin, P09958 (P09958 whole entry, the tested form may be a part): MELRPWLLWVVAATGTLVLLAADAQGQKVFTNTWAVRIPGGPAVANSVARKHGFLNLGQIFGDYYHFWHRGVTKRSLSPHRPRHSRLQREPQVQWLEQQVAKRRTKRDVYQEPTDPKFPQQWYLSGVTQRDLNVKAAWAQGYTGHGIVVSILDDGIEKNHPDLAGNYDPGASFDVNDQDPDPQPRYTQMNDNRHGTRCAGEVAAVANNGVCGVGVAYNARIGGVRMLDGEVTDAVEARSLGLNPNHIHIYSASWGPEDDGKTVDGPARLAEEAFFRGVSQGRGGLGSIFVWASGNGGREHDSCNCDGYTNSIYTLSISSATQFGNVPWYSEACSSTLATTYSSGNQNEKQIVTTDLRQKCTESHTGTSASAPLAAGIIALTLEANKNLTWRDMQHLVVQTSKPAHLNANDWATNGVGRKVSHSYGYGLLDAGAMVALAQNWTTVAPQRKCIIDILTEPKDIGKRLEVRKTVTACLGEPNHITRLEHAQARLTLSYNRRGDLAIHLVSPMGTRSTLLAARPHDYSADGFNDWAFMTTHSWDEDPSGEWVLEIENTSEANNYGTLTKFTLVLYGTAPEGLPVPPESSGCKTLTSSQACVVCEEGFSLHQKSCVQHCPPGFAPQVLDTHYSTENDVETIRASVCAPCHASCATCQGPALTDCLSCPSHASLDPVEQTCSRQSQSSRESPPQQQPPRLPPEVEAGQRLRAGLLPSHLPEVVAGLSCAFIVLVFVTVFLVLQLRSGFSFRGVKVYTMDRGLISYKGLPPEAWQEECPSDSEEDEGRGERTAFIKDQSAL

B1: HC824 (peptide)
chain: CALGIGTVLDAGNASASA
Consider B1, for which the “furin cleavage Z-score” value (7.5 min) is -0.583 (inactive), the “furin cleavage Z-score” value (15 min) was 0.0553 (inactive) and the “furin cleavage Z-score” value (30 min) was -0.254 (inactive).

B2: HC2067 (peptide)
chain: CAVVCCSMFYAGNASASA
As for B2, the “furin cleavage Z-score” value is -1.42 (inactive) (7.5 min), 0.168 (inactive) (15 min) and -1.67 (inactive) (30 min).

B3: FS-37 (peptide)
chain: CAISYRFPRGAGNASASA
Turning to B3, the “furin cleavage Z-score” value (7.5 min) was 4.87 (active), the “furin cleavage Z-score” value (15 min) is 7.38 (active) and the “furin cleavage Z-score” value (30 min) was 6.94 (active).

B4: FS-960 (peptide)
chain: CARYFRKRRGAGNASASA
Regarding B4, the “furin cleavage Z-score” value reads like this: (7.5 min) 10.2 (active); (15 min) 11.6 (active); (30 min) 9.02 (active).

B5: FS-671 (peptide)
chain: CAKKERRPRGAGNASASA
As to B5, the “furin cleavage Z-score” value reads like this: (7.5 min) 1.59; (15 min) 2.08; (30 min) 0.765 (inactive).

B6: HC447 (peptide)
chain: CAGAGNNTLHAGNASASA
For the sequence B6, the “furin cleavage Z-score” value runs as follows: (7.5 min) -0.871 (inactive); (15 min) 0.802 (inactive); (30 min) -0.559 (inactive).

B7: HC456 (peptide)
chain: CADATYSRCGAGNASASA
B7: the “furin cleavage Z-score” value (7.5 min) was 0.156 (inactive), the “furin cleavage Z-score” value (15 min) was 1.42 and the “furin cleavage Z-score” value (30 min) is 0.00204 (inactive).

B8: HC2314 (peptide)
chain: CAKVPCHRPSAGNASASA
As for B8, the “furin cleavage Z-score” value (7.5 min) is 1.64, the “furin cleavage Z-score” value (15 min) was 0.0197 (inactive) and the “furin cleavage Z-score” value (30 min) was 0.762 (inactive).

B9: FS-496 (peptide)
chain: CARRSRLKRAAGNASASA
For B9, the “furin cleavage Z-score” value (7.5 min) was 11.4 (active), the “furin cleavage Z-score” value (15 min) was 11.7 (active) and the “furin cleavage Z-score” value (30 min) is 8.87 (active).

B10: FS-113 (peptide)
chain: CAAENRALRLAGNASASA
With B10, the “furin cleavage Z-score” value (7.5 min) is 0.559 (inactive), the “furin cleavage Z-score” value (15 min) was -1.89 (inactive) and the “furin cleavage Z-score” value (30 min) is 1.32.

B11: FS-50 (peptide)
chain: CALGRRTKRAAGNASASA
For the sequence B11, the “furin cleavage Z-score” value reads like this: (7.5 min) 9.24 (active); (15 min) 10.5 (active); (30 min) 6.44 (active).

B12: FS-1442 (peptide)
chain: CAAEIRLKRAAGNASASA
As to B12, the “furin cleavage Z-score” value by setting is: (7.5 min) 9.68 (active); (15 min) 9.78 (active); (30 min) 8.4 (active).

B13: HC1575 (peptide)
chain: CALGNIIMFAAGNASASA
With B13, the “furin cleavage Z-score” value reads like this: (7.5 min) -0.725 (inactive); (15 min) -1.13 (inactive); (30 min) -0.0117 (inactive).

B14: FS-819 (peptide)
chain: CALGSRYKKAAGNASASA
Consider B14, for which the “furin cleavage Z-score” value was -0.0568 (inactive) (7.5 min), -0.0472 (inactive) (15 min) and -0.113 (inactive) (30 min).

B15: FS-1405 (peptide)
chain: CARRSRCIRAAGNASASA
With B15, the “furin cleavage Z-score” value is, setting by setting: (7.5 min) 9.51 (active); (15 min) 10.1 (active); (30 min) 8.44 (active).

B16: FS-2802 (peptide)
chain: CARRVRCSGAAGNASASA
Turning to B16, the “furin cleavage Z-score” value (7.5 min) was -0.409 (inactive), the “furin cleavage Z-score” value (15 min) was 0.495 (inactive) and the “furin cleavage Z-score” value (30 min) is 0.927 (inactive).

B17: HC1023 (peptide)
chain: CAAEQFKQKAAGNASASA
Regarding B17, the “furin cleavage Z-score” value reads like this: (7.5 min) 0.841 (inactive); (15 min) 0.435 (inactive); (30 min) -1.43 (inactive).

B18: HC699 (peptide)
chain: CAVCWTVYHGAGNASASA
As for B18, the “furin cleavage Z-score” value was -0.241 (inactive) (7.5 min), 1.41 (15 min) and -1.21 (inactive) (30 min).

B19: HC2239 (peptide)
chain: CAEVVTSTPVAGNASASA
For the sequence B19, the “furin cleavage Z-score” value was -0.71 (inactive) (7.5 min), -0.517 (inactive) (15 min) and -0.991 (inactive) (30 min).

B20: HC1910 (peptide)
chain: CATTPCSGVWAGNASASA
For B20, the “furin cleavage Z-score” value (7.5 min) is -0.00612 (inactive), the “furin cleavage Z-score” value (15 min) worked out at 1.65 and the “furin cleavage Z-score” value (30 min) is 0.601 (inactive).

B21: HC2138 (peptide)
chain: CAETVVCCSMAGNASASA
On to B21, for which the “furin cleavage Z-score” value by setting is: (7.5 min) 0.723 (inactive); (15 min) 1.46; (30 min) 0.375 (inactive).

B22: FS-460 (peptide)
chain: CALSRRLKRAAGNASASA
Consider B22, for which the “furin cleavage Z-score” value reads like this: (7.5 min) 12.9 (active); (15 min) 10.6 (active); (30 min) 7.76 (active).

B23: HC1136 (peptide)
chain: CALTVTQLLRAGNASASA
As to B23, the “furin cleavage Z-score” value reads like this: (7.5 min) -0.529 (inactive); (15 min) 1.28; (30 min) -0.0718 (inactive).

B24: FS-3086 (peptide)
chain: CARSKRRHRTAGNASASA
B24: the “furin cleavage Z-score” value reads like this: (7.5 min) 5.67 (active); (15 min) 4.65 (active); (30 min) 6.42 (active).

B25: FS-1930 (peptide)
chain: CARSKRSALRAGNASASA
B25: the “furin cleavage Z-score” value was 8.67 (active) (7.5 min), 9.74 (active) (15 min) and 9.58 (active) (30 min).

B26: HC490 (peptide)
chain: CARSELSPLLAGNASASA
For B26, the “furin cleavage Z-score” value is, setting by setting: (7.5 min) 0.997 (inactive); (15 min) -1.17 (inactive); (30 min) 0.877 (inactive).

B27: HC287 (peptide)
chain: CALPATQLRRAGNASASA
Regarding B27, the “furin cleavage Z-score” value (7.5 min) is -0.751 (inactive), the “furin cleavage Z-score” value (15 min) is -1.22 (inactive) and the “furin cleavage Z-score” value (30 min) is -0.432 (inactive).

B28: FS-3208 (peptide)
chain: CARSKRSRLLAGNASASA
Regarding B28, the “furin cleavage Z-score” value reads like this: (7.5 min) 2.35; (15 min) 5.37 (active); (30 min) 6.91 (active).

B29: FS-3085 (peptide)
chain: CARSKRPPLVAGNASASA
With B29, the “furin cleavage Z-score” value runs as follows: (7.5 min) -1.04 (inactive); (15 min) 1.04; (30 min) 0.266 (inactive).

B30: HC1623 (peptide)
chain: CARSVRARLLAGNASASA
As to B30, the “furin cleavage Z-score” value runs as follows: (7.5 min) -0.453 (inactive); (15 min) 0.839 (inactive); (30 min) -0.225 (inactive).

B31: FS-2305 (peptide)
chain: CARSKRQLRRAGNASASA
Regarding B31, the “furin cleavage Z-score” value is 5.77 (active) (7.5 min), 8.83 (active) (15 min) and 9.3 (active) (30 min).

B32: HC1572 (peptide)
chain: CATPVNSWLGAGNASASA
As for B32, the “furin cleavage Z-score” value is, setting by setting: (7.5 min) -0.962 (inactive); (15 min) 0.658 (inactive); (30 min) -0.136 (inactive).

B33: HC963 (peptide)
chain: CADQMWKCLIAGNASASA
Take B33: the “furin cleavage Z-score” value is -0.00547 (inactive) (7.5 min), 0.512 (inactive) (15 min) and 0.111 (inactive) (30 min).

B34: HC2383 (peptide)
chain: CAEVPCHRASAGNASASA
B34: the “furin cleavage Z-score” value was -0.108 (inactive) (7.5 min), 1.91 (15 min) and 1.32 (30 min).

B35: HC1527 (peptide)
chain: CAMLVCGDDLAGNASASA
Take B35: the “furin cleavage Z-score” value is -1.47 (inactive) (7.5 min), -2.12 (inactive) (15 min) and -1.71 (inactive) (30 min).

B36: FS-3264 (peptide)
chain: CARSKRLMKRAGNASASA
For the sequence B36, the “furin cleavage Z-score” value (7.5 min) is 7.59 (active), the “furin cleavage Z-score” value (15 min) is 8.33 (active) and the “furin cleavage Z-score” value (30 min) is 6.04 (active).

B37: FS-2524 (peptide)
chain: CARSKRLLSDAGNASASA
Take B37: the “furin cleavage Z-score” value was 1.69 (7.5 min), 0.376 (inactive) (15 min) and 1.96 (30 min).

B38: FS-3171 (peptide)
chain: CARSKRSTLLAGNASASA
Regarding B38, the “furin cleavage Z-score” value reads like this: (7.5 min) 6.63 (active); (15 min) 9.65 (active); (30 min) 8.72 (active).

B39: FS-2354 (peptide)
chain: CARMKRDTSLAGNASASA
With B39, the “furin cleavage Z-score” value (7.5 min) was 12.7 (active), the “furin cleavage Z-score” value (15 min) was 14.2 (active) and the “furin cleavage Z-score” value (30 min) is 10.6 (active).

B40: HC674 (peptide)
chain: CAAPITAYAQAGNASASA
Consider B40, for which the “furin cleavage Z-score” value was -1.65 (inactive) (7.5 min), -1.79 (inactive) (15 min) and -0.691 (inactive) (30 min).

B41: FS-2536 (peptide)
chain: CARVRRAVLPAGNASASA
For B41, the “furin cleavage Z-score” value is, setting by setting: (7.5 min) 8.16 (active); (15 min) 9.49 (active); (30 min) 9.52 (active).

B42: FS-1801 (peptide)
chain: CARVPRTVLPAGNASASA
With B42, the “furin cleavage Z-score” value (7.5 min) amounted to 1.52, the “furin cleavage Z-score” value (15 min) was 0.946 (inactive) and the “furin cleavage Z-score” value (30 min) is 3.87 (active).

B43: FS-2406 (peptide)
chain: CARVRRHSDPAGNASASA
In the case of B43, the “furin cleavage Z-score” value was 10.2 (active) (7.5 min), 8.54 (active) (15 min) and 6.84 (active) (30 min).

B44: HC495 (peptide)
chain: CATTQWQVLPAGNASASA
B44: the “furin cleavage Z-score” value is -0.0417 (inactive) (7.5 min), 1.36 (15 min) and 0.907 (inactive) (30 min).

B45: FS-3121 (peptide)
chain: CARVPRKVQPAGNASASA
Turning to B45, the “furin cleavage Z-score” value (7.5 min) is -0.302 (inactive), the “furin cleavage Z-score” value (15 min) amounted to 1.08 and the “furin cleavage Z-score” value (30 min) was 0.984 (inactive).

B46: HC909 (peptide)
chain: CAGIYRFVAPAGNASASA
On to B46, for which the “furin cleavage Z-score” value by setting is: (7.5 min) -1.23 (inactive); (15 min) -0.739 (inactive); (30 min) -0.847 (inactive).

B47: FS-2583 (peptide)
chain: CARQGRGSDPAGNASASA
With B47, the “furin cleavage Z-score” value was -1.86 (inactive) (7.5 min), -0.176 (inactive) (15 min) and 0.17 (inactive) (30 min).

B48: FS-2028 (peptide)
chain: CARIARVVLQAGNASASA
Turning to B48, the “furin cleavage Z-score” value was -0.514 (inactive) (7.5 min), -0.914 (inactive) (15 min) and 1.2 (30 min).

B49: FS-2108 (peptide)
chain: CARVRRRGSPAGNASASA
Turning to B49, the “furin cleavage Z-score” value is -0.273 (inactive) (7.5 min), 2.05 (15 min) and 2 (30 min).

B50: FS-2683 (peptide)
chain: CARIARFVLPAGNASASA
B50: the “furin cleavage Z-score” value (7.5 min) was 2.58, the “furin cleavage Z-score” value (15 min) turned out to be 2.47 and the “furin cleavage Z-score” value (30 min) was 6.22 (active).
